Molecules are shown by their SMILES. Calls of active or inactive are those of the source. How the source made its calls: active means hit-call score of the fitted dose curve at least 0.9, where 1 is the maximum; inactive means score below 0.9.

Usually AC50 stands for the midpoint of the concentration-response curve, whichever way the signal moves.

What all share (conditions): mRNA level, 48 h; actives raise or lower the signal
Read-out in assay [1]: matrix metalloproteinase-10 (MMP10), MMP10 (gene 4319)
Briefly: LTEA_HepaRG_MMP10: Life Technologies and Expression Analysis (LTEA) Assay for matrix metalloproteinase-10 (MMP10) using HepaRG (AID 2283517). In outline: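 HepaRG, collagen I, ~100,000 cells/well; serum-free induction medium; 48 h exposure, duplicate, 8-pt half-log to 100 uM, 0.5% DMSO. Readout: TaqMan qRT-PCR, normalized to ACTB/GAPDH/POLR2A; bidirectional fit vs DMSO.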

Read-out in assay [2]: MYC, MYC (gene 4609)
Briefly: LTEA_HepaRG_MYC: Life Technologies and Expression Analysis (LTEA) Assay for MYC using HepaRG (AID 2283518). Summed up:
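Differentiated human HepaRG cells, plated 48 h then switched to serum-free induction medium, were exposed in duplicate for 48 h to 8-point half-log series up to 100 uM in 0.5% DMSO. MYC mRNA measured by qRT-PCR, normalized to ACTB/GAPDH/POLR2A.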

Read-out in assay [3]: matrix metalloproteinase-3 (MMP3), MMP3 (gene 4314)
Briefly: LTEA_HepaRG_MMP3: Life Technologies and Expression Analysis (LTEA) Assay for matrix metalloproteinase-3 (MMP3) using HepaRG (AID 2283519). Summed up: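 Differentiated human HepaRG cells, plated 48 h on collagen I, were exposed in duplicate for 48 h in serum-free induction medium to eight half-log concentrations up to 100 uM in 0.5% DMSO. MMP3 mRNA was quantified by TaqMan qRT-PCR, normalised to ACTB, GAPDH and POLR2A.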

Read-out in assay [4]: Paternally Expressed 10 (PEG10), PEG10 (gene 23089)
Briefly: LTEA_HepaRG_PEG10: Life Technologies and Expression Analysis (LTEA) Assay for Paternally Expressed 10 (PEG10) using HepaRG (AID 2283520).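 On AC50: PEG10 transcript by qRT-PCR normalised to ACTB GAPDH and POLR2A.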 Summed up:
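Chemicals tested on HepaRG cells for 48 h, highest concentration 100 uM. PEG10 expression assessed by qRT-PCR relative to DMSO control.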

Read-out in assay [5]: Protein phosphatase 2A (PPP2R4), PTPA (gene 5524)
Put plainly: LTEA_HepaRG_PPP2R4: Life Technologies and Expression Analysis (LTEA) Assay for Protein phosphatase 2A (PPP2R4) using HepaRG (AID 2283522). Summed up: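 Gene-expression endpoint in HepaRG hepatic cells: 48 h treatment across eight half-log concentrations up to 100 uM in 0.5% DMSO. PPP2R4 mRNA by qRT-PCR, normalized to three endogenous control genes.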

Read-out in assay [6]: Phosphatase and tensin (PTEN), PTEN (gene 5728)
Briefly: LTEA_HepaRG_PTEN: Life Technologies and Expression Analysis (LTEA) Assay for Phosphatase and tensin (PTEN) using HepaRG (AID 2283523). In outline:
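Differentiated human HepaRG cells, plated 48 h then switched to serum-free induction medium, were exposed in duplicate for 48 h to eight half-log concentrations up to 100 uM in 0.5% DMSO. PTEN mRNA measured by TaqMan qRT-PCR, normalized to ACTB/GAPDH/POLR2A, bidirectional fit versus DMSO.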

Read-out in assay [7]: solute carrier (SLC22A1), SLC22A1 (gene 6580)
Briefly: LTEA_HepaRG_SLC22A1: Life Technologies and Expression Analysis (LTEA) Assay for solute carrier (SLC22A1) using HepaRG (AID 2283524). In outline:
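Human HepaRG cells were plated 48 h, switched to serum-free induction medium, then exposed in duplicate for 48 h to 8-point half-log series from 100 uM in 0.5% DMSO. SLC22A1 mRNA measured by qRT-PCR, normalized to ACTB/GAPDH/POLR2A, fitted bidirectionally versus DMSO.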

Read-out in assay [8]: Pyruvate Dehydrogenase Kinase 4 (PDK4), PDK4 (gene 5166)
Put plainly: LTEA_HepaRG_PDK4: Life Technologies and Expression Analysis (LTEA) Assay for Pyruvate Dehydrogenase Kinase 4 (PDK4) using HepaRG (AID 2283525). In outline:
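Differentiated human HepaRG cells, pre-cultured 48 h, were exposed in duplicate for 48 h in serum-free induction medium to eight half-log concentrations up to 100 uM in 0.5% DMSO. PDK4 mRNA was quantified by qRT-PCR, normalized to ACTB, GAPDH and POLR2A, bidirectional fitting versus DMSO.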

Read-out in assay [9]: NAD(P)H dehydrogenase [quinone] 1 (NQO1), NQO1 (gene 1728)
Briefly: LTEA_HepaRG_NQO1: Life Technologies and Expression Analysis (LTEA) Assay for NAD(P)H dehydrogenase [quinone] 1 (NQO1) using HepaRG (AID 2283526). Summed up: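 Human HepaRG hepatic cells received chemicals for 48 h in serum-free induction medium with 0.5% DMSO, up to 100 uM. Expression was assessed by TaqMan qRT-PCR against housekeeping controls and fitted bidirectionally against DMSO.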

Read-out in assay [10]: Nuclear factor erythroid 2-related factor 2 (Homo sapiens) (UniProt Q16236)
Briefly: LTEA_HepaRG_NFE2L2: Life Technologies and Expression Analysis (LTEA) Assay for Nuclear factor erythroid 2-related factor 2 (NFE2L2) Transcription Factor using HepaRG (AID 2283527).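 On outcome: TaqMan qRT-PCR transcript level normalised to ACTB GAPDH and POLR2A housekeeping genes.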 In outline: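 Differentiated human HepaRG cells in serum-free induction medium were exposed for 48 h to eight concentrations (top 100 uM, half-log dilutions, 0.5% DMSO), in duplicate. NFE2L2 mRNA was quantified by TaqMan qRT-PCR, normalized to ACTB, GAPDH and POLR2A, with bidirectional fitting versus DMSO.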

Read-out in assay [11]: succinate dehydrogenase complex iron sulfur subunit B (SDHB), SDHB (gene 6390)
Briefly: LTEA_HepaRG_SDHB: Life Technologies and Expression Analysis (LTEA) Assay for succinate dehydrogenase complex iron sulfur subunit B (SDHB) using HepaRG (AID 2283528). In outline: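 HepaRG, 48 h exposure, 8-pt half-log series from 100 uM in 0.5% DMSO, duplicates. Readout: SDHB mRNA by Fluidigm qRT-PCR vs housekeeping genes; bidirectional fit relative to DMSO.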

Read-out in assay [12]: Signal transducer and activator of transcription 3 (Homo sapiens) (UniProt P40763)
Briefly: LTEA_HepaRG_STAT3: Life Technologies and Expression Analysis (LTEA) Assay for Signal transducer and activator of transcription (STAT3) using HepaRG (AID 2283529). In outline:
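Differentiated human HepaRG cells in serum-free induction medium were exposed in duplicate for 48 h to eight half-log concentrations up to 100 uM in 0.5% DMSO. STAT3 mRNA was quantified by TaqMan qRT-PCR, normalized to ACTB, GAPDH and POLR2A, and fitted bidirectionally against DMSO.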

Read-out in assay [13]: solute carrier (SLCO1B1), SLCO1B1 (gene 10599)
Briefly: LTEA_HepaRG_SLCO1B1: Life Technologies and Expression Analysis (LTEA) Assay for solute carrier (SLCO1B1) using HepaRG (AID 2283530). Summed up: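 Differentiated human HepaRG cells, plated 48 h, switched to serum-free induction medium and exposed in duplicate for 48 h to 8 half-log concentrations (top 100 uM) in 0.5% DMSO. SLCO1B1 mRNA by TaqMan qRT-PCR, normalized to ACTB/GAPDH/POLR2A.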

Read-out in assay [14]: sulfotransferase 2A1 (SULT2A1), SULT2A1 (gene 6822)
Briefly: LTEA_HepaRG_SULT2A1: Life Technologies and Expression Analysis (LTEA) Assay for sulfotransferase 2A1 (SULT2A1) using HepaRG (AID 2283531). Summed up:
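Differentiated human HepaRG cells in serum-free induction medium were exposed for 48 h to eight half-log concentrations (top 100 uM, 0.5% DMSO). SULT2A1 mRNA was measured by qRT-PCR, normalized to ACTB, GAPDH and POLR2A, and fitted bidirectionally against DMSO.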

Read-out in assay [15]: Transforming Growth Factor (TGFA), TGFA (gene 7039)
Put plainly: LTEA_HepaRG_TGFA: Life Technologies and Expression Analysis (LTEA) Assay for Transforming Growth Factor (TGFA) using HepaRG (AID 2283532). Summed up: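 Differentiated human HepaRG cells, plated 48 h then switched to serum-free induction medium, were exposed in duplicate for 48 h to 8-point half-log series from 100 uM in 0.5% DMSO. TGFA mRNA measured by qRT-PCR, normalized to ACTB/GAPDH/POLR2A, bidirectional fit versus DMSO.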

Read-out in assay [16]: Transforming Growth Factor (TGFB1), TGFB1 (gene 7040)
Briefly: LTEA_HepaRG_TGFB1: Life Technologies and Expression Analysis (LTEA) Assay for Transforming Growth Factor (TGFB1) Transporter using HepaRG (AID 2283533). Summed up: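 Differentiated human HepaRG cells in serum-free induction medium were exposed in duplicate for 48 h to eight concentrations (top 100 uM, half-log steps, 0.5% DMSO). TGFB1 mRNA was quantified by qRT-PCR, normalized to ACTB, GAPDH, POLR2A, and fitted bidirectionally against DMSO.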

Read-out in assay [17]: TIMP1, TIMP1 (gene 7076)
Briefly: LTEA_HepaRG_TIMP1: Life Technologies and Expression Analysis (LTEA) Assay for TIMP1 using HepaRG (AID 2283534).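 On outcome: TaqMan qRT-PCR signal normalized to ACTB GAPDH and POLR2A housekeeping genes.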 Summed up:
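Differentiated human HepaRG cells in serum-free induction medium were exposed 48 h to chemicals (8 half-log concentrations, top 100 uM, 0.5% DMSO). TIMP1 mRNA was quantified by TaqMan qRT-PCR, normalized to ACTB/GAPDH/POLR2A; bidirectional fit versus DMSO.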

Read-out in assay [18]: Tumor necrosis factor receptor 1 (TNFRSF1A), TNFRSF1A (gene 7132)
Briefly: LTEA_HepaRG_TNFRSF1A: Life Technologies and Expression Analysis (LTEA) Assay for Tumor necrosis factor receptor 1 (TNFRSF1A) using HepaRG (AID 2283535). In outline: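 Differentiated human HepaRG cells were exposed in duplicate for 48 h in serum-free induction medium to eight concentrations (top 100 uM, half-log steps, 0.5% DMSO). TNFRSF1A mRNA was quantified by qRT-PCR, normalized to ACTB, GAPDH and POLR2A, then fitted bidirectionally against DMSO.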

Sequence of Nuclear factor erythroid 2-related factor 2 (Homo sapiens) (Q16236 whole entry, looked up): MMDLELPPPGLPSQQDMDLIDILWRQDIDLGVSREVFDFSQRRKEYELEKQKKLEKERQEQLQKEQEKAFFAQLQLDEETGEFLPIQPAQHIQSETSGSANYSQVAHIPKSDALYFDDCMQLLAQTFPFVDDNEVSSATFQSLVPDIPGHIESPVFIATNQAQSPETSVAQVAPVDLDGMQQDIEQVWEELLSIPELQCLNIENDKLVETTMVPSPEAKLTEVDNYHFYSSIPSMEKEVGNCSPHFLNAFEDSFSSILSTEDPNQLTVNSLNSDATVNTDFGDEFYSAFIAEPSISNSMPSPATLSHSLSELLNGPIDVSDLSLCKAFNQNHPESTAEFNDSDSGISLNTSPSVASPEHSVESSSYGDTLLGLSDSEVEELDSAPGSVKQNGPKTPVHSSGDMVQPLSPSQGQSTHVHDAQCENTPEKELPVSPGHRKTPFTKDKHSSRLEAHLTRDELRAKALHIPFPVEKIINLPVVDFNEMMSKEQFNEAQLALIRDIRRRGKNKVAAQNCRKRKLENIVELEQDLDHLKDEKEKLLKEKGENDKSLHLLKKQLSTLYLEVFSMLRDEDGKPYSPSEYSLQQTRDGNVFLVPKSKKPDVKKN
Sequence of Signal transducer and activator of transcription 3 (Homo sapiens) (P40763 whole entry, looked up): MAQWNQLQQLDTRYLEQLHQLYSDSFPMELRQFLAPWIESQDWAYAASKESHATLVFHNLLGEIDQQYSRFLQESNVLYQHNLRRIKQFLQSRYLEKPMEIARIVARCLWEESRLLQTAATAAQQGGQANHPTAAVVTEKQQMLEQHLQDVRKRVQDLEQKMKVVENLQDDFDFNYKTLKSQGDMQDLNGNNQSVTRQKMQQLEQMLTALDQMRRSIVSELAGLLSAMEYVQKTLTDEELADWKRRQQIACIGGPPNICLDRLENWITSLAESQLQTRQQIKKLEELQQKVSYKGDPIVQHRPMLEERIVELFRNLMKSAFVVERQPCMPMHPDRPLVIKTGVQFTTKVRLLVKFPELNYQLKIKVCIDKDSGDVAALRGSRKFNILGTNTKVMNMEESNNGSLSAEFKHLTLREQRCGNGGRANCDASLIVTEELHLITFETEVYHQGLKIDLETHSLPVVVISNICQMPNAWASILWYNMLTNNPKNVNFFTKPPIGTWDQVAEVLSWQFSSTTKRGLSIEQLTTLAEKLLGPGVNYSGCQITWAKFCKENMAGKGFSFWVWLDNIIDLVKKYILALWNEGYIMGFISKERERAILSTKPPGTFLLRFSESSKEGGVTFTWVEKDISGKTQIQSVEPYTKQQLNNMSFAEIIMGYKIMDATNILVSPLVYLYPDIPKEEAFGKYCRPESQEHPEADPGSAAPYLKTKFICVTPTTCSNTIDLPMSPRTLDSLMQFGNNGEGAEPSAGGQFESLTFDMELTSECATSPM

With `CO/N=C(/C1=NOCCO1)c1ccccc1Oc1ncnc(Oc2ccccc2Cl)c1F`, the AC50 in assay [1] was 50 µM (active); in assay [2], 29.9 µM (active); in assay [3] it was 50 µM (active); in assay [4], 5.88 µM (active); in assay [7], 24.8 µM (active); in assay [8] it was 11.7 µM (active). Further, the half-maximal activity concentration (AC50) was 50 µM (active) in assay [10]; 6.5 µM (active) in [12]; 31.1 µM (active) in assay [13]; 33.9 µM (active) in assay [14]; 31.2 µM (active) in assay [15]; 50 µM (active) in [17]. For the same molecule, the call in [5], in [6], in [9], in assay [11], in assay [16] and in assay [18] was inactive.
For the molecule `COC(=O)N(C(=O)N1CO[C@@]2(C(=O)OC)Cc3cc(Cl)ccc3C2=N1)c1ccc(OC(F)(F)F)cc1`, the molecule was called inactive in assay [1], in [2], in [3], in assay [5], in assay [6] and in [9]. Moreover, the call in [12], in assay [15], in assay [16], in assay [17] and in assay [18] was inactive. In addition, the concentration at half-maximal activity (AC50) in [4] was 20.5 µM (active); in [8], 40 µM (active); in [10] it was 10 µM (active); in assay [13] it was 59 µM (active); in assay [14], 65 µM (active).
With `COCC(=O)N(c1c(C)cccc1C)C(C)C(=O)OC` (configuration not stated), the outcome in assay [1], in assay [2], in [3], in [4], in assay [5] and in assay [6] was inactive. The call in assay [8], in assay [9], in assay [10], in assay [11], in [12] and in assay [13] was inactive. Further, the outcome in assay [14], in assay [15], in [16], in assay [17] and in assay [18] was inactive.
For `CC1(C)C(C=C(Cl)Cl)C1C(=O)OC(C#N)c1cccc(Oc2ccccc2)c1` (configuration not stated), the molecule was classed as inactive in assay [1], in assay [2], in assay [3], in assay [5], in [6] and in assay [9]. Besides, the result in [10], in [12], in assay [13], in assay [14], in assay [15] and in assay [16] was inactive. Further, the molecule was classed as inactive in assay [17] and in [18]. Further, the AC50 in [4] and in assay [8] was 50 µM (active) throughout.

The record behind these values is PubChem BioAssay (EPA / NIEHS).
